MITF TRPM1 inh: inhibitors of MITF-dependent TRPM1 promoter reporter, primary screen, cell-based, SK-MEL-5, single point, luciferase | SK-MEL-5 TRPM1 promoter luciferase, 24 h | inhibition, % at 12.5 µM | 0.83% of 330,000 active | AID 488899, 2010;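 active means mean inhibition across replicates of 60% or more, whatever share of single replicates reaches that level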
ABHD5 PLIN5 PPI: ABHD5-PLIN5 interaction inhibitors, primary screen, cell lysate, split luciferase complementation, luminescence; AID 602281, 2012; Split G. princeps luciferase complementation, 4 h; inhibition, % at 4 µM; 0.78% of 360,000 active;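 active means inhibition above the mean inhibition across every tested compound plus 3 SD, cut at about 22% in these data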
Target sequence (Q00G26 whole entry, looked up): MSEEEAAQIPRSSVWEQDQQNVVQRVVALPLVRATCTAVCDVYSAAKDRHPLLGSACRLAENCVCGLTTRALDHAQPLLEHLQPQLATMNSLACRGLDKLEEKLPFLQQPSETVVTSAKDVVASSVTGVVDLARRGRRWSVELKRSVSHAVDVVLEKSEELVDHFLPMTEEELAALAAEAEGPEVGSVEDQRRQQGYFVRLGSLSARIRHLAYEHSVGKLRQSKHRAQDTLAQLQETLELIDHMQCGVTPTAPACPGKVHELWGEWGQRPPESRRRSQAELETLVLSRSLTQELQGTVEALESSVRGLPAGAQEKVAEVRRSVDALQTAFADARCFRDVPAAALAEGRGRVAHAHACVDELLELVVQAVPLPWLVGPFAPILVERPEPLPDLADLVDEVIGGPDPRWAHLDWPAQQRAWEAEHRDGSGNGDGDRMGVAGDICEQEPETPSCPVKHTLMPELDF
Target sequence (Q8WTS1 whole entry, looked up): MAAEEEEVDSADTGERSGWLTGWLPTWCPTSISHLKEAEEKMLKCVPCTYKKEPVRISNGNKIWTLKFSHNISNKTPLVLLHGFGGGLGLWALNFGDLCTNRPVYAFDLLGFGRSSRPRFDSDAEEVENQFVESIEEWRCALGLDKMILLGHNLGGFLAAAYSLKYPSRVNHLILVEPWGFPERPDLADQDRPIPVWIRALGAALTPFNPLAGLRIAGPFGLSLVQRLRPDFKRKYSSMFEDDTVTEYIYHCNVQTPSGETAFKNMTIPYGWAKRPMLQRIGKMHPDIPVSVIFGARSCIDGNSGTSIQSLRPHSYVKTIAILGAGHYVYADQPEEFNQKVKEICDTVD
Shn3 3UTR inh: reduction of Shn3 3'UTR firefly luciferase signal, primary screen, Schnurri-3 inhibitor project, cell-based, Clone20 osteoblasts, set 2; Clone20 osteoblast Shn3 3'UTR firefly luciferase, 24 h; inhibition, % at 12.5 µM; 0.52% of 360,000 active;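 active means mean inhibition of at least 75% with every replicate also reaching 75%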
EWS-Fli block: EWS/Fli-driven NR0B1 reporter inhibitors, primary screen, A673 cells, NR0B1 luciferase, luminescence, MLPCN library. viability-normalised. inhibition, % at 12.6 µM. 0.67% of 350,000 active. AID 651661, 2012;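 active means mean inhibition of at least 50% after viability correction, with every replicate also passing that limit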;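 further: firefly luciferase signal divided by Alamar Blue viability fluorescence both relative to DMSO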
Peg3 promoter: Peg3 promoter-driven luciferase inhibitors, primary screen, cell-based, HeLa, luciferase luminescence; HeLa PEG-Prom luciferase reporter, overnight; inhibition, % at 20 µM; 1.7% of 360,000 active; AID 588405, 2011;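 active means inhibition of at least 50% at 20 µM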
PAX8 inh HTS: inhibitors of PAX8-driven TPO luciferase reporter, primary screen, RMG-I cells, single concentration; SteadyGlo, 24 h; inhibition, % at 12.6 µM; 1.2% of 360,000 active;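 active means mean replicate inhibition at least 60% with every replicate also reaching 60%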;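 further: luciferase light reporting Pax8 driven TPO promoter activity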
Numbers stand for hits. Only some compounds are listed: those with a hit (about 3% of all), similar ones and a draw of the others.

C[C@@H]1CN([C@@H](C)CO)S(=O)(=O)c2ccc(C3=CCCC3)cc2O[C@H]1CN(C)C(=O)c1ccccn1 was read as EWS-Fli block inactive.
`COc1ccc(S(=O)(=O)Nc2ccc3c(c2)C(=O)N([C@H](C)CO)C[C@@H](C)[C@H](CN(C)C(=O)NC(C)C)O3)cc1` gave EWS-Fli block inactive.
For CC=Cc1ccc2n(c1=O)C[C@H]1[C@H](CO)[C@@H](C(=O)Nc3ccc(-c4ccccc4)cc3)N(CC)[C@@H]21 (mixture of isomers) the results were EWS-Fli block inactive.
Screening Cc1c(C(=O)N(Cc2ccccc2)C2CCS(=O)(=O)C2)oc2ccccc12 (stereo not given) returned MITF TRPM1 inh inactive, ABHD5 PLIN5 PPI inactive, Shn3 3UTR inh inactive, EWS-Fli block inactive, Peg3 promoter inactive and PAX8 inh HTS inactive.
`CN(C)CCn1c2ccccc2c2nc3ccc([N+](=O)[O-])cc3cc21` gave ABHD5 PLIN5 PPI inactive, Shn3 3UTR inh inactive, EWS-Fli block inactive, Peg3 promoter inactive and PAX8 inh HTS 76.
Screening CCOC(=O)c1c(C)oc2c1cc(O)c1ccccc12 returned MITF TRPM1 inh inactive, ABHD5 PLIN5 PPI inactive, Shn3 3UTR inh inactive and Peg3 promoter inactive.
For CC1CC(C)CN(C(=O)/C=C/c2ccc([N+](=O)[O-])s2)C1 (stereo not given) the results were MITF TRPM1 inh 82.1, ABHD5 PLIN5 PPI inactive, Shn3 3UTR inh inactive, EWS-Fli block inactive, Peg3 promoter inactive and PAX8 inh HTS 67.6.
Cc1cccc(C)c1-c1ccc(CN2C(CC(C)C)C(=O)N(Cc3cn(CCO)nn3)CCS2(=O)=O)cc1 (stereo not given) was read as MITF TRPM1 inh inactive, ABHD5 PLIN5 PPI inactive, Shn3 3UTR inh inactive, EWS-Fli block inactive, Peg3 promoter 58.5 and PAX8 inh HTS inactive.
Screening COc1ccc(CCNC(=O)Nc2ccc3c(c2)c(=O)n(C)n3Cc2ccc(F)cc2)cc1OC returned ABHD5 PLIN5 PPI inactive, Shn3 3UTR inh inactive, EWS-Fli block inactive, Peg3 promoter inactive and PAX8 inh HTS inactive.
OC1CCN(Cc2nc(Cc3ccccc3Cl)no2)CC1 was read as MITF TRPM1 inh inactive, ABHD5 PLIN5 PPI inactive, Shn3 3UTR inh inactive, EWS-Fli block inactive, Peg3 promoter inactive and PAX8 inh HTS inactive.
CN(Cc1ccc(OC(F)F)cc1)C(=O)c1cccc(S(=O)(=O)N2CCN(Cc3ccccc3)CC2)c1 was read as MITF TRPM1 inh inactive, ABHD5 PLIN5 PPI inactive, Shn3 3UTR inh 89, EWS-Fli block inactive, Peg3 promoter inactive and PAX8 inh HTS inactive.
Screening Cc1cc([N+](=O)[O-])nn1Cc1ccc(C(=O)N/N=C/c2ccc(O)cc2O)cc1 returned MITF TRPM1 inh inactive, ABHD5 PLIN5 PPI inactive, Shn3 3UTR inh inactive, Peg3 promoter 56.2 and PAX8 inh HTS 62.6.
Screening C[C@@H]1CCCCO[C@@H](CN(C)Cc2ccncc2)[C@@H](C)CN([C@@H](C)CO)C(=O)c2cc(NS(=O)(=O)c3ccc(F)cc3)ccc2O1 returned EWS-Fli block inactive and PAX8 inh HTS inactive.
Screening O=C(Nc1ccc(N2CCN(C(=O)c3ccccc3)CC2)c(Cl)c1)c1ccc(Br)o1 returned MITF TRPM1 inh inactive, ABHD5 PLIN5 PPI inactive, Shn3 3UTR inh inactive, EWS-Fli block inactive and Peg3 promoter 50.
Screening COc1ccc([Si](C)(C)[C@H]2[C@H](CCO)O[C@@]3(C(=O)N(Cc4cccc(NC(=O)[C@H](C)O)c4)c4ccccc43)[C@@H]2C)cc1 returned EWS-Fli block inactive and PAX8 inh HTS 86.
OCCNCCOc1ccccc1-c1ccccc1 was read as MITF TRPM1 inh inactive, ABHD5 PLIN5 PPI inactive, Shn3 3UTR inh inactive, Peg3 promoter inactive and PAX8 inh HTS inactive.
`COc1ccc(C=CC(=O)c2c(OC)cc(OC)c(OC)c2O)cc1` gave MITF TRPM1 inh inactive, ABHD5 PLIN5 PPI 23, Shn3 3UTR inh inactive, EWS-Fli block inactive, Peg3 promoter inactive and PAX8 inh HTS inactive.
For O=C(Nc1cnn(C23CC4CC(CC(C4)C2)C3)c1)c1cnn2c(C(F)(F)F)cc(-c3ccco3)nc12 the results were MITF TRPM1 inh 75.4, ABHD5 PLIN5 PPI inactive, Shn3 3UTR inh inactive, EWS-Fli block inactive and Peg3 promoter 70.9.

Screens deposited in PubChem BioAssay by several laboratories.
